In PubChem BioAssay (NCATS):
A number with no mark means an inactive call. Inconclusive results are not listed. Calls of active or inactive are those of the source.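 How the source made its calls, unless noted: active means compounds whose dose series gives a full or clear partial fitted curve of increased nuclear translocation; inconclusive means weak partial curve or effect only at the top dose; inactive means no dose-dependent translocation response.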 Residues, ends and D or L forms follow the SMILES beside them. *: point of attachment. Cbz = O=C(OCc1ccccc1)*

How the values were obtained:
[1] = target: Glucocorticoid receptor (Homo sapiens) (UniProt P04150); experiment: GR-GFP Redistribution (AID 450); settings: U2OS GR-GFP nuclear translocation, laser cytometry, 2 h; further: potency means the concentration at half of the fitted maximal effect
Sequence of Glucocorticoid receptor (Homo sapiens) (P04150 whole entry, looked up, the tested form may be a part): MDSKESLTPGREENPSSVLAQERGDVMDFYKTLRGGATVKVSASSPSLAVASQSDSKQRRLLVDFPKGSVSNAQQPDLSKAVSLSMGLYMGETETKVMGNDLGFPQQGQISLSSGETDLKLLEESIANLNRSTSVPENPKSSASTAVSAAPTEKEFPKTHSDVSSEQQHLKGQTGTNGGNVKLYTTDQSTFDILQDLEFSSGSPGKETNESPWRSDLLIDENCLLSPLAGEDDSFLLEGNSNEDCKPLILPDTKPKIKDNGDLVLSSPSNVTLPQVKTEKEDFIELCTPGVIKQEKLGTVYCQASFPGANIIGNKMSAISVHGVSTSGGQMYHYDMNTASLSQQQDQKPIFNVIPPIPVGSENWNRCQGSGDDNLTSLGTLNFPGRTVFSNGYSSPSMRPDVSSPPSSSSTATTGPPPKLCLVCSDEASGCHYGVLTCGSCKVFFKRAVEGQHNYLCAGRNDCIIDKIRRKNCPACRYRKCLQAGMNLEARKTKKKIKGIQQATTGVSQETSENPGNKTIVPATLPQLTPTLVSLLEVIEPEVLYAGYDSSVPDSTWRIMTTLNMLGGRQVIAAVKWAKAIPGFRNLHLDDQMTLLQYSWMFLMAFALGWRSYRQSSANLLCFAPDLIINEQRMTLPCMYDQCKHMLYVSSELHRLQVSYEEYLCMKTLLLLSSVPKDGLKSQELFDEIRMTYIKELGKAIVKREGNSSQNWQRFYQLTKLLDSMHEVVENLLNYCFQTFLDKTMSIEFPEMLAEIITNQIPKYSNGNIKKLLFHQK

[2] = target: Glucocorticoid receptor (Homo sapiens) (UniProt P04150); experiment: GR-EFC Redistribution (AID 451; calls by dose curve; further: potency means the concentration at half of the fitted maximal effect); settings: CHO-K1 GR-EFC translocation, beta-gal luminescence, 2 h
Outline: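 CHO-K1 cells expressing nuclear EA and GR-ED fragments of b-gal; compounds titrated up to 46 uM final, 2 h at 37 C. GR nuclear translocation read as complemented b-gal luminescence after 1 h RT detection.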

[3] = target: Mitogen-activated protein kinase 10 (Mus musculus) (UniProt Q61831); experiment: JNK3 AlphaScreen Assay (AID 530; active means well fitted curve in either direction with a large enough effect, not every such curve was filed as active;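 further: kinase came from lysate of stimulated human HepG2 cells; signal reports phosphorylation of biotinylated GST-cJun 1-79 at Ser73 with 10 µM ATP; on the % scale 0 is the no-effect control and ±100 the full control effect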); settings: JNK3 lysate, c-Jun phosphorylation; series mostly up to 57.1 µM
Outline: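 Pre-activated (IL-1β/TNFα) JNK3 in HepG2 lysates phosphorylates biotin-GST-cJun(1-79), 10 uM ATP; anti-phospho-cJun(Ser73) AlphaScreen read at room temperature, pH 7.6 Tris buffer. Compounds pre-incubated 15 min as titrations.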

[4] = Stat Signaling Pathway (AID 446; active means well fitted curve in either direction with a large enough effect, not every such curve was filed as active;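 further: ME-180 cervical cancer cells given 40 pM IL-6 alongside compound; SIE-controlled beta-lactamase reporter measured as 460/530 nm FRET emission ratio; on the % scale 0 is the no-effect control and ±100 the full control effect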); settings: ME-180 SIE beta-lactamase reporter, IL-6 stimulated, 5 h; at 38 µM (top of the series) unless noted
Outline: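 Reporter line: ME-180 cervical carcinoma, SIE-beta-lactamase. Treatment: compound with 40 pM IL-6, 5 hrs, 37 C, in low-serum OPTI-MEM with 10 mM HEPES pH 7.3. Detection: 460/530 nm fluorescence.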

Compound | Potency [1] | Potency [2] | outcome [3] | activity, negative = inhibition [4]
Cn1c(=O)c2[nH]c(C3CCCC3)nc2n(C)c1=O | > 46 µM | > 46 µM | – | –
NC1(C(=O)O)CC1 | > 46 µM | > 46 µM | inactive | –
O=C(O)C1=CC(=C(c2ccc(O)c(C(=O)O)c2)c2ccc(O)c(C(=O)O)c2)C=CC1=O | > 46 µM | > 46 µM | – | –
O=C1Nc2ccc(I)cc2/C1=C/c1cc(Br)c(O)c(Br)c1 | > 46 µM | > 46 µM | – | –
O=[N+]([O-])c1cccc2c(Br)[nH]nc12 | > 46 µM | – | – | –
NCCNS(=O)(=O)c1cccc2c(Cl)cccc12 | > 46 µM | > 46 µM | inactive | –
N=C(N)c1ccccc1 | – | – | inactive | 8.11%
NCCCCN=C(N)N | > 46 µM | – | inactive | -20.8%
CC(C)(C)c1cc(/C=C(\C#N)C(N)=S)cc(C(C)(C)C)c1O | > 46 µM | – | – | –
C/C(=C\c1ccc(C(=O)O)cc1)c1ccc2c(c1)C(C)(C)CCC2(C)C | > 46 µM | > 46 µM | inactive | –
N#C/C(=C\c1ccc(O)c(O)c1)C(=O)NCCc1ccccc1 | – | – | inactive | -24%
N=C(N)SCCc1cnc[nH]1 | > 46 µM | > 46 µM | inactive | –
N[C@@H](CS(=O)O)C(=O)O | > 46 µM | – | inactive | –
CC[C@@H]1Cc2cc(O)ccc2C2=C1c1ccc(O)cc1C[C@H]2CC | > 46 µM | – | inactive | –
CC(=O)NNC(=O)N1Cc2ccccc2Oc2ccc(Cl)cc21 | > 46 µM | > 46 µM | inactive | –
C=C1C(=O)O[C@@H]2[C@H]3O[C@]3(C)CCC=C(C)CC[C@@H]12 | – | > 46 µM | inactive | –
COc1cc(CC(=O)O)ccc1O | > 46 µM | – | inactive | –
CCCC(=O)NCCc1c2n(c3ccc(OC)cc13)CCCc1ccccc1-2 | > 46 µM | – | inactive | –
OC1(c2ccc(Cl)cc2)CCN(Cc2c[nH]c3ccccc23)CC1 | > 46 µM | > 46 µM | inactive | –
O=c1[nH]c(=O)c2nc3ccccc3nc2[nH]1 | > 46 µM | – | inactive | –
CCCc1c(-c2ccc(O)cc2)nn(-c2ccc(O)cc2)c1-c1ccc(O)cc1 | > 46 µM | – | inactive | –
CN1CCN(c2nc3cc(C(F)(F)F)ccc3n3cccc23)CC1 | > 46 µM | – | inactive | –
CC(C)[C@H](NC(=O)OCc1ccccc1)C(=O)N[C@H](C=O)Cc1ccccc1 (Cbz-Val-Phe-aldehyde) | > 46 µM | > 46 µM | inactive | –
